From PubChem
This is a sample that favours compounds with a hit; in the whole collection about 0.89% have one here.
Six1-Eya2 inh: blocks human Six1 binding to Eya2. Q15475+O00167. AlphaScreen GST-Six1/His-Eya2 binding, biochemical; active compounds read low. activity change, % (concentration not given with the values). hit rate 0.56% among 360,000. AID 651725; in the data active = activity change below about -65%; inconclusive = mostly about -30% to -63%; also: % is scaled to controls: 0 for no effect and ±100 for the full control effect
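AlphaScreen luminescence read after one hour at 37 °C in darkness. Pin-transferred compounds met GST-Six1 and His-Eya2 protein (5X stock 250 nM/500 nM) plus glutathione donor and Ni-chelate acceptor beads (5X, 50 ug/mL).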
Eya2 phos inh: Eya2 (human) phosphatase inhibition. O00167. recombinant Eya2, OMFP fluorescence dephosphorylation (OMFP is methylfluorescein phosphate). Potency, µM (series often up to 76.9 µM), inactives show at the top dose activity, negative = inhibition, most hits filed as inhibitors. hit rate 0.006% among 330,000. AID 488837; also: potency is read from the fitted curve at half-maximal effect; % is scaled to controls: 0 for no effect and ±100 for the full control effect
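Eya2 protein (added as 0.2 uM solution) was preincubated with compound for 10 min at ambient temperature in 50 mM HEPES pH 7.5, 50 mM NaCl, 5 uM MgCl2, 0.05% BSA, 1 mM DTT. OMFP (added at 50 uM) then reacted 10 min; fluorescence read at 485/525 nm.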
CBFb RUNX1 block: blocks binding between human CBF-beta and RUNX1; Q01196+Q13951; AlphaScreen CBFb-His/RUNX1-biotin binding, biochemical; Potency, µM (highest dose often 59.8 µM), inactives show top-dose activity, negative = inhibition, usual class: inhibitors; 230,000 tested, under 10 active; also: % of control where 0% means no effect
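CBFb-His/RUNX1-biotin, 30 nM each, preincubated 20 min RT; compound 15 min RT; Ni + streptavidin beads 50 ng each, 90 min RT; AlphaScreen read.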
MBNL1-CUG inh: MBNL1-poly(CUG) RNA binding inhibition. Q9NR56. TR-FRET MBNL1-His/biotin-(CUG)12 binding, 665/545 ratio. Potency, µM (highest dose often 57.5 µM), inactives show at the highest dose activity change, negative = inhibition, most hits filed as inhibitors. hit rate 0.036% among 280,000; active = well fitted inhibition curve with a large enough effect in the signal ratio, with a control signal flat, not every such curve was filed as active; inconclusive = small, poorly fitted or top-dose-only effect, or effect the other way, or a change in a side signal; inactive = no such curve, though single readings can be large or run the other way; the % refers to the signal ratio; also: potency is read from the fitted curve at half-maximal effect; % is scaled to controls: 0 for no effect and ±100 for the full control effect
Target sequence (Q9NR56 whole entry, looked up): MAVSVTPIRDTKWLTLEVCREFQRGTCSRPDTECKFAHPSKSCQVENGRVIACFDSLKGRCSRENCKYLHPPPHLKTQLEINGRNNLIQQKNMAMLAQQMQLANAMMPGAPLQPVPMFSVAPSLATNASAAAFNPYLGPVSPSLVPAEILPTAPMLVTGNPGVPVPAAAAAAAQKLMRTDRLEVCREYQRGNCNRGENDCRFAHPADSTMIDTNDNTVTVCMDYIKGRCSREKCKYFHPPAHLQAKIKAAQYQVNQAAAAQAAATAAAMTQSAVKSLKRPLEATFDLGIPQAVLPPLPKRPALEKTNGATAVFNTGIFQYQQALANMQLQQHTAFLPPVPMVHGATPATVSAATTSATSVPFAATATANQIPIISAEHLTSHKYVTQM
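MBNL1-His + Biotin-(CUG)12, cpd titration 92 nM–58 uM; Tb anti-His Ab 0.055 ng/ul, SA-XL665 5 nM (final); 60 min RT; ratiometric 665/545 nm, Ex 340 nm; normalized to buffer and full-complex controls.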
L3MBTL1 inh: L3MBTL1 (human) inhibition. Q9Y468. AlphaScreen L3MBTL1–H3K9me1 peptide binding. Potency, µM (series often up to 57.1 µM), for inactives: at the highest dose activity, negative = inhibition, hits mostly inhibitors. hit rate 0.66% among 230,000. AID 485360; also: potency is read from the fitted curve at half-maximal effect; % is scaled to controls: 0 for no effect and ±100 for the full control effect; nearly all actives have a fitted effect of over 60% in size
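AlphaScreen proximity signal between nickel-chelate acceptor and streptavidin donor beads (final 10 ug/mL) reports binding of 50 nM L3MBTL1 to 75 nM biotin-H3 K9me1 peptide; complex incubated with compounds 30 min at room temperature; cefsulodin titration as control.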
CtBP-E1A blk: CtBP/E1A binding inhibition; activity change, % (test concentration not listed); AlphaScreen GST-E1A/His-CtBP binding, 1536-well; active compounds read low; hit rate 0.49% among 340,000; in the data active = activity change below about -65%; inconclusive = mostly about -30% to -63%; also: % is scaled to controls: 0 for no effect and ±100 for the full control effect
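Protein mix (5X: 125 nM each GST-E1A, His-CtBP) was incubated with pinned compound 2 h at 37 deg C in dark, in 50 mM Tris pH 8.0 buffer with 300 mM NaCl. Glutathione donor and nickel acceptor beads followed; AlphaScreen signal read after 1 h.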
Active calls of the source: *; [ ] = dose if it differs, or a comment. Unless noted, calls follow the shape of the dose curve; as a rule, active = well fitted curve in the direction sought with a large enough effect; inconclusive = small, poorly fitted or top-dose-only effect, or another doubt; inactive = no such curve, though single readings can be large; an effect the other way counts as inactive or inconclusive.

For COc1cc(CNc2ncnc3c2ncn3[C@H]2CN(Cc3ccc(Cl)cc3)C[C@@H](CO)O2)cc(OC)c1OC the results were Six1-Eya2 inh -6 and CtBP-E1A blk -16.
For O=C(O)C1CCCCC1C(=O)Nc1cccc(Br)c1 (stereo not drawn) the results were Six1-Eya2 inh -30, Eya2 phos inh -2%, L3MBTL1 inh 13µM* and CtBP-E1A blk 5.
CCOc1ccc(NC(=O)C(C)NC(=O)c2ccccc2Cl)cc1S(=O)(=O)N1CCCC1 (stereo not drawn) was read as Six1-Eya2 inh -2, Eya2 phos inh inconclusive, L3MBTL1 inh 0% and CtBP-E1A blk 9.
CC(C(=O)O)N1C(=O)/C(=C/C=C/c2ccco2)SC1=S (stereo not drawn) was read as Six1-Eya2 inh -74*, Eya2 phos inh 13%, MBNL1-CUG inh inconclusive, L3MBTL1 inh 1.1µM* and CtBP-E1A blk -7.
COc1cc(NC(=O)c2cccs2)c(OC)cc1NC(=O)CCC(=O)Nc1cccc2ncccc12 was read as Six1-Eya2 inh -82*, Eya2 phos inh -16%, CBFb RUNX1 block -5%, MBNL1-CUG inh -2%, L3MBTL1 inh -4% and CtBP-E1A blk -87*.
Screening O=C(Nc1nnc(SCc2ccc(F)cc2)s1)c1ccccn1 returned Six1-Eya2 inh -90*, Eya2 phos inh -8%, CBFb RUNX1 block inconclusive, MBNL1-CUG inh 30% and CtBP-E1A blk -95*.
`O=C(Nc1ccc(F)cc1)c1nc[nH]c1C(=O)O` gave Six1-Eya2 inh -77*, Eya2 phos inh -2% and MBNL1-CUG inh 4%.
For O=C(NNC(=S)NC(=O)c1ccccc1[N+](=O)[O-])c1ccccc1O the results were Six1-Eya2 inh -74*, Eya2 phos inh 3%, CBFb RUNX1 block inconclusive, MBNL1-CUG inh -2%, L3MBTL1 inh inconclusive and CtBP-E1A blk -94*.
For CC(/C=N/Nc1nnc(C)c(=O)[nH]1)=C\c1ccccc1 the results were Six1-Eya2 inh -7, Eya2 phos inh -19%, CBFb RUNX1 block -3%, MBNL1-CUG inh 4%, L3MBTL1 inh 3% and CtBP-E1A blk 9.
For CCOc1ccc2c(c1)c(N=NC(N)=S)c(O)n2C the results were Six1-Eya2 inh inconclusive, Eya2 phos inh 8%, CBFb RUNX1 block -3%, MBNL1-CUG inh inconclusive, L3MBTL1 inh -12% and CtBP-E1A blk inconclusive.
`CCOC(=O)C1=C(C)N=c2s/c(=C/c3cccc([N+](=O)[O-])c3O)c(=O)n2C1c1ccccc1` (stereo not drawn) gave Six1-Eya2 inh -71*, Eya2 phos inh -5%, MBNL1-CUG inh inconclusive and CtBP-E1A blk -80*.
For Cc1ccc(O)c(CNc2cccc3cccnc23)c1 the results were Six1-Eya2 inh -22, Eya2 phos inh 8%, CBFb RUNX1 block -13%, MBNL1-CUG inh 3%, L3MBTL1 inh -28% and CtBP-E1A blk inconclusive.
`Cc1nc2ccccc2c(=O)n1/N=C/c1cc(Br)ccc1O` gave Six1-Eya2 inh inconclusive, Eya2 phos inh 6%, MBNL1-CUG inh 3% and CtBP-E1A blk -65*.
NC(=O)c1c(NC(=O)c2ccc(N3C(=O)CCC3=O)cc2)sc2c1CCCC2 was read as Six1-Eya2 inh -68*, Eya2 phos inh 6% and L3MBTL1 inh -3%.
Screening CCCCCCCCCCCCCCCCOC[C@H](COP(=O)([O-])OCC[N+](C)(C)C)OC(=O)CCCCCCCC(=O)O returned CBFb RUNX1 block -7%.
`O=C(N/N=C/c1ccc(-c2ccc(Cl)c(C(=O)O)c2)o1)c1cc2c(ccc3ccccc32)o1` gave Six1-Eya2 inh inconclusive, Eya2 phos inh 0%, CBFb RUNX1 block 14%, MBNL1-CUG inh 28% and CtBP-E1A blk -85*.
For CC1(C)CC2(CCO1)C(Nc1ccccc1)=NC(=S)N2c1ccccc1 (stereo not drawn) the results were Six1-Eya2 inh 14, Eya2 phos inh 17%, CBFb RUNX1 block -1%, L3MBTL1 inh 1% and CtBP-E1A blk 3.
`COC(=O)c1sc(=S)sc1C(=O)OC` gave Six1-Eya2 inh -89*, Eya2 phos inh 10%, CBFb RUNX1 block 4%, MBNL1-CUG inh 11%, L3MBTL1 inh 1% and CtBP-E1A blk 13.
`CCCCN1CCC(=O)C(C(=O)OCC)=C1C(=O)OCC` gave Six1-Eya2 inh 1 and CtBP-E1A blk 4.
`COc1cccc(CN2C(=NC(=O)C3CC3)SC3CS(=O)(=O)CC32)c1` (stereo not drawn) gave Six1-Eya2 inh 4, Eya2 phos inh 2%, MBNL1-CUG inh -8% and CtBP-E1A blk -4.
`CCCNC(=O)C1(C)CCN(Cc2ccc(OCc3ccccc3)cc2)C1` (stereo not drawn) gave Six1-Eya2 inh 4 and CtBP-E1A blk -7.
Screening Cc1ncc(CO)c(/C=N/NC(=O)c2cc(O)c(O)c(O)c2)c1O returned Eya2 phos inh -2%, MBNL1-CUG inh inconclusive and L3MBTL1 inh 1.6µM*.
Screening C/C(=N\Nc1ncnc2sc(C)c(C)c12)c1ccccn1 returned Six1-Eya2 inh -73*, Eya2 phos inh 8%, MBNL1-CUG inh 6% and CtBP-E1A blk -94*.
Screening COc1cccc(NC(=S)NNC(=O)C(C)n2nc(C)c([N+](=O)[O-])c2C)c1 (stereo not drawn) returned Six1-Eya2 inh -2, Eya2 phos inh -5%, CBFb RUNX1 block 3%, MBNL1-CUG inh 4%, L3MBTL1 inh -2% and CtBP-E1A blk 12.
CCCC(=O)NNc1c2ccccc2nc2ccccc12 was read as Six1-Eya2 inh -11, Eya2 phos inh 0%, CBFb RUNX1 block -11%, L3MBTL1 inh 0% and CtBP-E1A blk -13.
`COc1cccc(CNC(=O)CCC2CCCN(C/C=C/c3ccccc3OC)C2)c1` (stereo not drawn) gave Six1-Eya2 inh -10, Eya2 phos inh 0%, CBFb RUNX1 block 4%, MBNL1-CUG inh 7%, L3MBTL1 inh -4% and CtBP-E1A blk -6.
`O=C1c2cc(CO)cc(O)c2C(=O)c2c(O[C@@H]3OC(CO)[C@@H](O)[C@@H](O)[C@@H]3O)cccc21` (stereo partly drawn) gave Six1-Eya2 inh -3 and CtBP-E1A blk -4.
